Test results from PubChem BioAssay (NCATS).
Entries with a potency or affinity are not part of this list. Unmarked numbers belong to inactive results. The rule behind the calls is not given here.

Conditions: Ebola virus entry assay, green fluorescence channel
Note: 0% is about no effect.

SMILES | efficacy [%]
CCN(CC)CCNC(=O)c1cc(S(C)(=O)=O)ccc1OC | -10.9
O=C(N/N=C/c1ccc([N+](=O)[O-])o1)c1cc([N+](=O)[O-])cc([N+](=O)[O-])c1O | -16.9
COC(=O)C(Cl)C(=O)OC | 18.5
Cc1ncc(CO)c(CO)c1O | -13.2
C[C@H](N)C(=O)c1ccccc1 | 31.4
CC1(C)O[C@@H]2C[C@H]3[C@@H]4CCC5=CC(=O)C=C[C@]5(C)[C@@]4(F)[C@@H](O)C[C@]3(C)[C@]2(C(=O)CO)O1 | 24.4
O=C(CCOCCOCCOCCOCCC(=O)Nc1c(I)cc(I)c(C(=O)O)c1I)Nc1c(I)cc(I)c(C(=O)O)c1I | -16.9
C#C[C@]1(O)CC[C@H]2[C@@H]3CCC4=CC(=O)CC[C@@H]4[C@H]3CC[C@@]21CC | 10.4
CC(=O)N(CC(O)CO)c1c(I)c(C(=O)NCCO)c(I)c(C(=O)NCC(O)CO)c1I (centres undefined) | -10.6
CCC(C(=O)NC(=O)NC(C)=O)c1ccccc1 (centres undefined) | -14.5
CO[C@@]1(NC(=O)CSCC#N)C(=O)N2C(C(=O)O)=C(CSc3nnnn3C)CS[C@@H]21 | -13.7
CCN1CCCC1CN (centres undefined) | -12.7
CCCc1ccc(OCC(=O)N2CCN(C(=O)COc3ccc(CCC)cc3OC)CC2)c(OC)c1 | 12.4
CC(C)Cc1ccc(CC(=O)O)cc1 | -19.8
C/C=C1\[C@H]2C=C(C)C[C@]1(N)c1ccc(=O)[nH]c1C2 | 25.8
CC(=O)OCC(=O)[C@@]1(O)CC[C@H]2[C@@H]3CCC4=CC(=O)C=C[C@]4(C)[C@@]3(F)[C@@H](O)C[C@@]21C | 26.4
NC(N)=NCCN1CCCCCCC1 | -19.4
C=CCc1ccc(O)c(OC)c1 | 23.7
COc1cc(O)cc(O)c1 | 16.6
NC(=O)c1cc[n+](CC2=C(C(=O)[O-])N3C(=O)[C@@H](NC(=O)Cc4cccs4)[C@H]3SC2)cc1 | -13.3

SMILES | efficacy [%]
CC(=O)OC(C)OC(=O)C(C)c1ccc(-c2ccccc2)c(F)c1 (centres undefined) | -16.8
CCCCC(CC)CNC(=O)CC(C)OC(=O)CCC(=O)O (centres undefined) | 12.2
Nc1ccc(C(=O)O)cc1 | -10.9
Nc1ccc(/C=C/c2ccc(N)cc2S(=O)(=O)O)c(S(=O)(=O)O)c1 | 21.3
OC[C@H]1O[C@@H](Oc2ccc(O)cc2)[C@H](O)[C@@H](O)[C@@H]1O | -11.6
O=C1OC2(c3ccccc31)c1cc(Br)c(O)c(Br)c1Oc1c2cc(Br)c(O)c1Br | 23.8
Cc1ccc(Nc2nccc(N(C)c3ccc4c(C)n(C)nc4c3)n2)cc1S(N)(=O)=O | 37.4
C[C@]12CCC(=O)C=C1CC[C@@H]1[C@@H]2CC[C@]2(C)C(=O)CC[C@@H]12 | 19.1
OC1(c2ccc(Cl)cc2)CCNCC1 | 19.8
CC(=O)N(c1onc(C)c1C)S(=O)(=O)c1ccc(N)cc1 | -8.94
O=P(O)(O)OCC(O)CO (centres undefined) | 14.9
Oc1ccc(Cl)cc1 | -35.6
CC1CN(c2cc3c(cc2F)c(=O)c(C(=O)O)cn3-c2ccc(F)cc2F)CCN1 (centres undefined) | 9.66
Cc1ccsc1/C=C/C1=NCCCN1C | -24.4
CC(C)CCCC(C)NCCC(C)C (centres undefined) | -17.9
O=[N+]([O-])O[C@H]1CO[C@H]2[C@@H]1OC[C@H]2O[N+](=O)[O-] | -25.2
CCOC(=O)c1cnc2c(cnn2CC)c1NN=C(C)C | -8.64
Cc1cc(=O)[nH]c(=S)[nH]1 | -11.2
NC(=O)NC1NC(=O)NC1=O (centres undefined) | -19.2
